KCNH2 3.1 inh: inhibitors of human KCNH2 3.1 potassium channel isoform. U2OS KCNH2 3.1, thallium flux FluxOr; active compounds read low. activity change, % (tested at about 1.8 µM). 340,000 compounds, 0.95% hits. AID 720553;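 active means maximum activity change below -70%; inconclusive means maximum activity change from -70% to -50%; inactive means maximum activity change above -50%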;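 further: thallium influx rate constant from kinetic fluorescence after stimulation buffer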
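Measured as rate of thallium-driven FluxOr signal in transduced U2OS cells carrying the 3.1 channel, read kinetically for 2 min upon stimulation; values are rate constants scaled to DMSO control wells.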
SW480 rereplic: inducers of DNA re-replication in SW480 colon cancer cells; SW480 DNA re-replication, Hoechst DNA content imaging, 48 h; Potency, µM (titrated, usually from 46.1 µM), actives largely listed as activators; 340,000 compounds, 1.8% hits; further: nearly all actives have a fitted effect of over 55% in size
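Per well, 250 cells were exposed to pinned compound for 48 hr. Nuclear DNA was visualised with Hoechst (40 min, 37 C) and total object intensity recorded by fluorescence scanning.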
hERG WT inh: inhibitors of human wildtype KCNH2 potassium channel | Q12809 | U2OS, BacMam KCNH2, thallium flux FluxOr; active compounds read low | activity change, % at 1.84 µM | 340,000 compounds, 0.37% hits | AID 720551;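 active means maximum activity change below -70%; inconclusive means maximum activity change between -70% and -50%; inactive means maximum activity change above -50%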
Target sequence (Q12809 whole entry, looked up): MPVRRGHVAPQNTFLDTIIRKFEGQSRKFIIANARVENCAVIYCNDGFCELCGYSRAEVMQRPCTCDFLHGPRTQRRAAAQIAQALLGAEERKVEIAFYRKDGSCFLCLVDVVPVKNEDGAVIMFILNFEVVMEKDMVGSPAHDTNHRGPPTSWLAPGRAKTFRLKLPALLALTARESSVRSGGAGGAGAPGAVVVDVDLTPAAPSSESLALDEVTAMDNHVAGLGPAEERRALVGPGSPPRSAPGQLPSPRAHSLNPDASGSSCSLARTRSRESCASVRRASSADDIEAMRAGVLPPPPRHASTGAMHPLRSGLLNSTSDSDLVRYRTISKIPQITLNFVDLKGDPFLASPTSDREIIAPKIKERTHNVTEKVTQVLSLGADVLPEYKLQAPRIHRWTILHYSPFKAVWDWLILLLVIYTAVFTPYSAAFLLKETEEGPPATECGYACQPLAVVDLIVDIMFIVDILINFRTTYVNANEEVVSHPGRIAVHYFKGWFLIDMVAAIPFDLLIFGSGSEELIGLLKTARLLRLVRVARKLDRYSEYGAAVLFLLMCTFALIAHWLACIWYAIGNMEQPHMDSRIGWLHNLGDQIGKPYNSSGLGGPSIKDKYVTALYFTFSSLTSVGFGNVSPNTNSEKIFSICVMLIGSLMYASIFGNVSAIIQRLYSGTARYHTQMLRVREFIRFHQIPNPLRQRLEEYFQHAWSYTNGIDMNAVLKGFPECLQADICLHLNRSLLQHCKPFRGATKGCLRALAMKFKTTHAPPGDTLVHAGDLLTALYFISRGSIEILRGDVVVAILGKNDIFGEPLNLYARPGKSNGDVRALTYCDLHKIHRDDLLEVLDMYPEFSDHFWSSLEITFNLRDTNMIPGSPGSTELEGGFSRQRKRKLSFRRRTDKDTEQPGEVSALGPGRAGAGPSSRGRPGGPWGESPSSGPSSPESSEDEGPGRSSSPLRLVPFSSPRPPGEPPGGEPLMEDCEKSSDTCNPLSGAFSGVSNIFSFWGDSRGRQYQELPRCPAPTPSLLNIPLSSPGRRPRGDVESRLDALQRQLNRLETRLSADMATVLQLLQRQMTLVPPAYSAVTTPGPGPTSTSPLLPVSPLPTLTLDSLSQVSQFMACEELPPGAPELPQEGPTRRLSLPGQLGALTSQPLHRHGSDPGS
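U2OS cells were transduced with wild-type KCNH2 virus (2.03 x 10^8 / mL) for 4 h at room temperature, then cultured overnight at 37 C. Thallium flux was read with FluxOr dye. Rate constants were normalized to DMSO controls.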
KB-3-1 cytotox: kills parental KB-3-1 adenocarcinoma cells. KB-3-1 viability, CellTiter-Glo ATP luminescence, 72 h. Potency, µM (doses to about 46.1 µM), most hits filed as cytotoxic. 400,000 compounds, 1.4% hits. AID 1347075; further: nearly all actives have a fitted effect of over 60% in size
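KB-3-1 cells, DMEM (no phenol red) + 10% FBS; compound by pin transfer, 72 h, 37 °C. Readout: CellTiter-Glo luminescence after 10 min. Data normalized, curve-fitted.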
KB-V1 MDR tox: kills drug-selected multidrug resistant KB-V1 cells. KB-V1 MDR cells viability, CellTiter-Glo, 72 h. Potency, µM (top dose mostly 46.1 µM), usual class: cytotoxic. 400,000 compounds, 3.4% hits. AID 1347076; further: nearly all actives have a fitted effect of over 60% in size
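Potencies derive from concentration-effect curves fitted to normalized luminescence (CellTiter-Glo) of KB-V1 cells treated for 72 h at 37 degrees C in phenol-red-free DMEM containing 10% FBS.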
MCF10A rerep: inducers of DNA re-replication in MCF 10A breast cells; MCF 10A DNA re-replication, Hoechst nuclear intensity, 48 h; Potency, µM (doses to about 46.1 µM), hits mostly activators; AID 624296; 350,000 compounds, 2.9% hits; further: nearly all actives have a fitted effect of over 50% in size
A number is an active result; . = inactive; ? = inconclusive; / = no result shown; [ ] = dose if it differs, or a comment. Only some compounds are listed: those with a hit (about 7.6% of all), similar ones and a draw of the others. Unless noted, the call rests on the fitted dose curve; in most records, active means well fitted curve in the direction sought with a large enough effect; inconclusive means small, poorly fitted or top-dose-only effect, or another doubt; inactive means no such curve, though single readings can be large; an effect the other way counts as inactive or inconclusive.

SMILES | KCNH2 3.1 inh | SW480 rereplic | hERG WT inh | KB-3-1 cytotox | KB-V1 MDR tox | MCF10A rerep
O=C1CN=C(Nc2ccccc2Cl)N1Cc1ccc2c(c1)OCO2 | . | . | . | . | . | .
Nc1ncnc2c(C3OC(CO)C(O)C3O)scc12 (configuration not stated) | . | ? | . | 0.1µM | ? | ?
COc1ccc(-c2noc(CCCC(=O)N3CCN(c4cc(C)ccc4C)CC3)n2)cc1 | . | . | . | . | . | 13µM
CC[C@H](C)C1OC(=O)[C@@H](C)[C@@H](CC)NC(=O)[C@H](C)N(C)C(=O)C(C)(C)C(=O)C(C)NC(=O)[C@H](Cc2ccc(OC)cc2)N(C)C(=O)[C@H](C(C)C)N(C)C(=O)CNC(=O)[C@H](CC(C)C)N(C)C(=O)CNC1=O (some centres not stated) | / | / | / | 0.21µM | . | /
COC(=O)CC1Oc2ccc(F)cc2-n2cc(-c3ccc(Cl)cc3)nc21 (configuration not stated) | / | / | / | . | . | /
COc1ccc(CNC(=O)Cc2ccc(NC(=O)C3=C(C)OCCS3)cc2)cc1 | . | ? | . | 1µM | 15µM | 8.2µM
CCC1=Nc2cc(C(=O)NCCN(CC)CC)ccc2Sc2ccccc21 | / | / | / | . | . | /
COCCn1nnnc1C(c1cc2cc(OC)ccc2[nH]c1=O)N1CCC(Cc2ccccc2)CC1 (configuration not stated) | . | . | . | ? | ? | ?
CC(C)(C)c1ccc(CN(Cc2ccco2)c2cnc(S(C)(=O)=O)nc2C(=O)Nc2ccc(F)cc2)cc1 | / | / | / | . | . | /
COC(=O)[C@H](Cc1c[nH]c2ccccc12)NCc1cccc(B(O)O)c1 | . | 4.6µM | . | . | . | .
Nc1nc2cc3ccccc3cc2[nH]c1=O | . | . | . | 6.51µM | 3.66µM | .
Cc1ccc(-n2c(=O)c3c4c(sc3n(Cc3cccc(Cl)c3)c2=O)CCC4)cc1C | / | / | / | . | . | /
N#Cc1nc(COc2ccc(-c3ccccc3)cc2)oc1NCCCN1CCOCC1 | ? | ? | . | ? | . | 11µM
Cc1cccc(CN2C(=O)N/C(=C/c3ccc(C)s3)C2=O)c1 | . | ? | . | 23µM | 15µM | 7.3µM
CCOc1ccc(N2CC(O)(c3ccc(F)cc3)[N+]3=C2CCCC3)cc1 (configuration not stated) | -104.4 | . | . | . | . | .
Cc1ccc2cc(C)c(SCC(=O)Nc3ccc(S(=O)(=O)N4CCCC4)cc3)nc2c1 | -99.8 | . | . | . | . | .
CCc1ccc(CN(C)C(=O)c2cc(COc3cc(C)c(Cl)c(C)c3)on2)nc1 | . | . | . | . | . | 23µM
CC1=C(C(=O)Nc2ccc(Cl)cc2)C(c2ccncc2)C(C#N)=C(SCC(N)=O)N1 (configuration not stated) | . | . | . | . | . | .
Oc1c(C(c2ccccn2)N2CCC(Cc3ccccc3)CC2)cc(Cl)c2cccnc12 (configuration not stated) | . | ? | . | ? | 2.6µM | 16µM
CC(=O)Nc1cc(C(=O)NCc2ccc(C)cc2)ccc1S(=O)(=O)c1ccc(Cl)cc1 | / | / | / | . | . | /
Cc1ccc(O)c(C(=O)c2cnn(C(=O)c3cccc(S(=O)(=O)N(C)C)c3)c2)c1 | . | . | . | . | . | .
COc1ccccc1C1NC(=O)NC(C)=C1C(=O)OC1CCCC(C)C1 (configuration not stated) | . | . | . | . | . | ?
Cc1ccc(C(=O)C2(C)C3c4cc(Br)ccc4OC(=O)C32C(=O)c2ccco2)cc1 (configuration not stated) | -114.1 | . | . | . | . | .
COc1ccc(C(=O)CCN2CCN(c3ccc(OC)cc3)CC2)cc1 | -71 | ? | . | . | . | ?
COC(=O)[C@@]1(Sc2ccc(C)cc2)CC(=O)N(c2ccccc2)[C@@H]1c1ccccc1 | / | / | / | ? | 16µM | /
SMILES | KCNH2 3.1 inh | SW480 rereplic | hERG WT inh | KB-3-1 cytotox | KB-V1 MDR tox | MCF10A rerep
Cc1cc(C(=O)OCC(=O)NC(=O)C2CCCCC2)ccc1[N+](=O)[O-] | / | / | / | . | . | /
O=C(c1ccco1)N1CCN(C(=O)c2cc3sccc3n2Cc2ccccc2)CC1 | . | . | . | ? | 2.1µM | .
COc1ccc(/C=N/OC(=O)Nc2ccc(Cl)cc2)c(OC)c1 | . | . | . | . | . | .
CCCCCCCCCCN(CCCCCCCCCC)c1ccccc1 | / | / | / | . | . | /
C=CCOc1nc2c(c(=O)n(C)c(=O)n2C)n1Cc1ccc(Cl)cc1 | . | . | . | ? | 2.9µM | .
CCOC(=O)c1c(C)[nH]c(C=O)c1Cc1cccc(Cl)c1 | . | . | . | 18µM | 15µM | .
Cc1ccc(NS(=O)(=O)c2ccc3c(c2)c(=O)n(C)c(=O)n3C)cc1F | . | ? | . | 18µM | ? | .
CCOc1ccc(NC(=O)/C=C/c2ccccc2)c([N+](=O)[O-])c1 | . | ? | . | ? | ? | .
CCn1c(=O)c(=O)[nH]c2cc(C(=O)NCc3ccc(F)cc3)ccc21 | . | . | . | . | . | .
COc1cccc2c1C(=O)c1c(O)c3c(c(O)c1C2=O)C[C@@](O)(C(=O)CO)C[C@@H]3OC1CC(N)C(O)C(C)O1 (some centres not stated) | . | . | . | ? | / | ?
COC(=O)c1cc(OC)c(OC)cc1NC(=O)c1c(-c2ccccc2Cl)noc1C | . | ? | . | ? | 3.3µM | .
CC(=O)Nc1ccc2c(c1)ncn2C | . | . | . | . | . | .
O=C(NCc1ccc2c(c1)CCN2C(=O)c1ccncc1)c1cccc(F)c1 | / | / | / | . | . | /
CCc1ccc(S(=O)(=O)c2cn(C)c3cc(N4CCN(CC)CC4)c(F)cc3c2=O)cc1 | / | / | / | . | . | /
CC(=O)Nc1ccc(NC(=O)C2CC(=O)N(Cc3ccccc3)C2)cc1 (configuration not stated) | . | .[1.84 µM] | . | . | . | .
CCCCCN(C(=O)CCC(=O)OCc1ccccc1F)c1c(N)n(CCCC)c(=O)[nH]c1=O | . | . | . | ? | . | .
C=CCn1c(C)cc(C(=O)CSc2nc3ccccc3o2)c1C | . | ? | . | ? | 15µM | 23µM
Cc1ccc(-n2c(C)cc(C(=O)CSc3n[nH]c(N)n3)c2C)cc1 | . | . | . | 21µM | . | .
COC(=O)c1ccc2[nH]c3cccc(/C(=C/c4ccccc4)c4ccccc4)c3c2c1 | ? | . | . | ? | ? | 12µM
O=C(Nc1ccc2c(c1)OCCO2)c1ccccn1 | . | . | . | 18µM | ? | .
CC(O)CNc1ccc(-c2nn(C)c(=O)c3ccccc23)cc1[N+](=O)[O-] (configuration not stated) | . | . | . | 9.2µM | 6.51µM | .

Assay outcomes deposited in PubChem BioAssay by National Center for Advancing Translational Sciences (NCATS).
